Compound activity as filed in PubChem BioAssay.
Only some compounds are listed: those with a hit (about 2.6% of all), similar ones and a draw of the others.
Exocytosis inh: lytic granule exocytosis inhibition; TALL-104 LAMP-1 surface exposure, flow cytometry; cells stimulated with thapsigargin and PMA; inhibition, % at 10 µM; 360,000 compounds, 0.66% hits; AID 651702;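 active = inhibition above about 55%, limit read from the data; inconclusive = no clear call, values can overlap the other calls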
ABHD5-PLIN5 inh: ABHD5-PLIN5 protein interaction inhibition; 360,000 compounds, 0.78% hits; inhibition, % at 4 µM; Split G. princeps luciferase complementation, luminescence, 4 h; Q00G26+Q8WTS1;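 active = inhibition above the mean inhibition across every tested compound plus 3 SD, cut at about 22% in these data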
Rce1 inhib: yeast Ras-converting enzyme inhibition; calls only; 290,000 compounds, 0.27% hits; Q03530; AID 2563; yeast membranes, quenched prenylated peptide cleavage fluorescence;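 active = fall in fluorescence gain of 50% or more versus controls, with final raw signal at or below 3038400; inconclusive = same 50% fall but final raw signal above 3038400; inactive = fall in fluorescence gain under 50%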
M18AAP inhibitor: PfM18AAP enzyme inhibition. recombinant PfM18AAP, H-Glu-NHMec fluorogenic cleavage. inhibition, % at 7.35 µM. 290,000 compounds, 1.2% hits;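 active = inhibition above the campaign mean inhibition over all tested compounds plus 3 SD, cut at about 28% in these data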
Platelet DG rel: modulates dense granule release in human platelets; 300,000 compounds, 0.22% hits; inhibition, %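 (compounds screened at 7.5 µM in platelet-rich plasma)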; human platelet-rich plasma, SFLLRN dense granule ATP release, luminescence; AID 1663;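 active = mean replicate score, as percent of positive control, at or above 50; inconclusive = mean below 50 but at least one replicate at or above 50; inactive = mean and every replicate below 50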
Large screens that a line does not name were inactive; ! = not active in a repeat.

Cc1ccccc1OCC(=O)Nc1sc2c(c1C#N)CC(C)(C)NC2(C)C	Exocytosis inh 59
COC(=O)C(CC(=O)c1ccc(C)cc1)n1nc(C)cc1C (configuration not stated)	Exocytosis inh 57
CCCCOC(=O)c1ccc(NC(=O)C(CCS(C)(=O)=O)NC(C)=O)cc1 (configuration not stated)	none
O=C(N/N=C/c1ccc(F)cc1)c1ccc(Br)cc1	none
Cc1cccc(-n2nc3c(c2NC(=O)c2ccc(Br)o2)CSC3)c1	none
O=[N+]([O-])c1cc(-c2ccc(/C=N/n3cnnc3)o2)ccc1Cl	none
O=[N+]([O-])/C=C/c1c(OCc2ccccc2)ccc2ccccc12	Exocytosis inh 78, ABHD5-PLIN5 inh 84
Cc1nc(N2CCCCC2C)c2c(C)c(C(=O)Nc3ccccc3C(F)(F)F)sc2n1 (configuration not stated)	Rce1 inhib active
Cc1nc(N2CCCCC2)c2sc(=S)n(C)c2n1	none
COc1ccc(CCNC(=O)/C(C#N)=C2\N=C(NC(=O)c3ccco3)c3ccccc32)cc1	Exocytosis inh 84
CCS(=O)(=O)c1ccc2oc(Nc3ccccc3Cl)nc2c1	Platelet DG rel 57.3
FC(F)(F)c1ccc(Cl)c(Nc2nnc(-c3ccncc3)s2)c1	none (no result: Rce1 inhib, M18AAP inhibitor, Platelet DG rel)
Cc1cccc(OCC(=O)Nc2ccc(N3CCN(S(C)(=O)=O)CC3)cc2)c1	none
O=C(CS(=O)(=O)c1ccccc1)c1cc2ccccc2oc1=O	none
COc1ccc(S(=O)(=O)NC(C(C)C)C(C)C)cc1OC	none
O=C1c2c(O)cc(O)cc2O[C@H](c2ccc(O)cc2)[C@H]1O	none (no result: M18AAP inhibitor)
COc1ccc(C2CC(=O)N3CN(c4ccccc4F)CSC3=C2C#N)cc1OC (configuration not stated)	none
Cc1ccc(CN2CCN(Cc3cn[nH]c3-c3ccccc3)CC2CCO)o1 (configuration not stated)	none
CCOc1ccc(N(CC(=O)NC2CC3CCC2C3)S(=O)(=O)c2ccccc2)cc1 (configuration not stated)	Rce1 inhib active
O=c1c2cn[nH]c2[nH]c(=S)n1-c1ccccc1	none
CN1CC(C(=O)O)Cc2c1ccc1ccccc21 (configuration not stated)	Rce1 inhib active
COc1ccccc1C(=O)Nc1nc2ccccc2s1	Platelet DG rel 73
COc1cc(OC)cc(N2CC(C)(C)C2=O)c1	none
COC(=O)c1cccc(-n2sc3ccccc3c2=O)c1	ABHD5-PLIN5 inh 91 (no result: Rce1 inhib, M18AAP inhibitor, Platelet DG rel)
N=c1oc2cc(O)ccc2cc1C(=O)Nc1ccccn1	none (no result: Exocytosis inh, ABHD5-PLIN5 inh, Rce1 inhib, Platelet DG rel)
CCOc1ccc(C2CC(c3ccc(OC)c(OC)c3)n3nc(N)nc3N2)cc1 (configuration not stated)	none
N#CC1=C(c2ccccc2)/C(=C/c2ccccc2)OC1=O	Exocytosis inh 66
CCC1NC(=O)c2cccnc2-n2c1nc1ccc(OC)cc1c2=O (configuration not stated)	none (no result: Rce1 inhib, M18AAP inhibitor, Platelet DG rel)
O=C(CSCc1ccco1)c1cccs1	Platelet DG rel 85
COc1ccc(CCNC(=O)N2c3ccccc3Sc3ccccc32)cc1	none (no result: Platelet DG rel)
CCNC(=S)NNC(=O)c1cc(-c2ccc(OCC)cc2)nc2ccccc12	Platelet DG rel 103
COc1ccc(N2C(=O)c3ccccc3C2O)cc1 (configuration not stated)	none
CCOc1ccc(/C=C/C(=O)c2cc(Br)ccc(=O)c2O)cc1	none (no result: Rce1 inhib, Platelet DG rel)
CCCC1CCC(=NNS(=O)(=O)c2ccc(C)c([N+](=O)[O-])c2)CC1 (configuration not stated)	none
CN(C)c1ccc(C2N(c3ccc(Cl)cc3)C(=O)C3CCCN32)cc1 (configuration not stated)	none
COc1ccc(-c2nc3ccc(Br)cn3c2Cc2ccccc2C(F)(F)F)cc1OC	none (no result: Rce1 inhib, M18AAP inhibitor, Platelet DG rel)
CCCCCCC(=O)N(O)C1CC(=O)N(c2ccc(Cl)cc2)C1=O (configuration not stated)	Exocytosis inh 72
O=c1c2ccccc2sn1-c1ccc(F)cc1	ABHD5-PLIN5 inh 71 (no result: Rce1 inhib, M18AAP inhibitor, Platelet DG rel)
FC(F)(F)c1nc(=S)c2ccccc2[nH]1	none (no result: Rce1 inhib, Platelet DG rel)
COc1ccc(OC)c(/C=N/NC(=O)CCc2ccc(O)c(O)c2)c1	M18AAP inhibitor 31
O=C(Nc1ccc(N2CCOCC2)c(Cl)c1)c1cc2ccccc2o1	Rce1 inhib active
CN(C(=O)c1ccc2c(c1)SC1=NS(=O)(=O)CCN12)C(c1ccccc1)c1ccccc1	Rce1 inhib active
COc1ccc(C(=O)OCC(=O)N2CCCCC2)cc1[N+](=O)[O-]	none (no result: Rce1 inhib)
O=C(CCC(=O)OCC(=O)c1cccc([N+](=O)[O-])c1)NC1CCCCC1	none
CCCN(CCC)CC(O)Cn1cc(/C=C/C(=O)c2ccccc2)c2ccccc21 (configuration not stated)	Exocytosis inh 92
NS(=O)(=O)c1ccc(-c2ccc(C=O)o2)cc1	none
O=C(NCc1nc2ccccc2[nH]1)C1=C[C@@H](c2ccccc2)C[C@@H](OCc2ccc(CO)cc2)O1	Exocytosis inh 71
Cc1cccc(C)c1OCC(=O)Nc1ncn[nH]1	M18AAP inhibitor 29
COc1cccc2[nH]c3c(N4CCN(Cc5ccc6c(c5)OCO6)CC4)ncnc3c12	Rce1 inhib active (no result: Exocytosis inh, ABHD5-PLIN5 inh)
O=C1CC(=C(c2ccccc2)c2ccccc2)C(=O)N1CCCCN1CCN(c2ccccc2)CC1	Exocytosis inh 58
Cc1ccc(C)c(CC(=O)N2CCCC(c3cc(C(=O)NCc4ccccc4)no3)C2)c1 (configuration not stated)	none (no result: Rce1 inhib, M18AAP inhibitor, Platelet DG rel)
COCCCNC(=O)CC(NS(=O)(=O)c1ccc(C)cc1)c1ccc(OC)cc1 (configuration not stated)	none
CC(O)CN1CC(O)=C(c2nc3ccccc3s2)C1=N (configuration not stated)	none (no result: Platelet DG rel)
CCN(CC)Cc1cc(O)c(CN(CC)CC)cc1O	M18AAP inhibitor 29
Cc1cccc(C(=O)N=c2c(C#N)cc3c(=O)n4cccc(C)c4nc3n2Cc2ccco2)c1	ABHD5-PLIN5 inh 50!
COc1cccc(C2CC(c3ccc(Cl)cc3Cl)Nc3nc(N)nn32)c1 (configuration not stated)	none
CC1CCN(C(=O)c2cc3nc(-c4ccccc4)cc(-c4ccccc4)n3n2)CC1	Rce1 inhib active
Cc1cc(C)c(S(=O)(=O)/N=C2/C=C(Sc3ncn[nH]3)C(=O)c3ccccc32)cc1C	Exocytosis inh 98, M18AAP inhibitor 40 (no result: Rce1 inhib, Platelet DG rel)
CC(O)[C@H]1CC[C@H]2[C@@H]3CC[C@H]4C[C@@H](O)CC[C@]4(C)[C@H]3/C(=N/O)C[C@]12C (some centres not stated)	Exocytosis inh 82 (no result: M18AAP inhibitor)
O=C(Cc1cccs1)Nc1nnc(-c2ccccc2)s1	none
ON1C(c2ccc(Cl)cc2Cl)N(O)[C@H]2CCCC[C@H]21 (some centres not stated)	none
COC(=O)c1cc(=O)n(CCc2ccc(OC)cc2)c(=Nc2ccc(F)c(Cl)c2)s1	none
Cn1ccc(C(=O)Nc2sc3c(c2C(N)=O)CCCCC3)n1	M18AAP inhibitor 38 (no result: Rce1 inhib)
Cc1ccc(S(=O)(=O)Oc2ccc(C3C4=C(CCCC4=O)N(CCC(=O)O)C4=C3C(=O)CCC4)cc2Cl)cc1	Rce1 inhib active
O=C(N/N=C/c1ccc(-c2ccccc2[N+](=O)[O-])o1)c1cccnc1	none
N#CC1=C(N)Oc2n[nH]c(-c3ccccc3)c2C1c1cccnc1 (configuration not stated)	none
